Source: PubChem BioAssay (NCI)
This is part of a sample that, as a whole, favours compounds with a hit. Of some 83,000 tested, about 20% had one in any assay.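 Negative percent growth values reflect cell death: -40 means 40% of the cells present at the start died, and -100 means all died.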 Values without a mark were called inactive. The source made the active and inactive calls. How the source made its calls: active means growth percent below 10; inactive means the rest.

Experiments:
Experiment in all cases: NCI-60 one-dose screen, 48 h (100 = growth as untreated, 0 = no growth, -100 = all killed)
Details in all cases: 10 µM unless noted
T-47D breast = tested on: T-47D breast
BT-549 breast = tested on: BT-549 breast
MDA-MB-435 melanoma = tested on: MDA-MB-435 melanoma
SW-620 colon = tested on: SW-620 colon
MCF7 breast = tested on: MCF7 breast
HCT-116 colon = tested on: HCT-116 colon
HCC-2998 colon = tested on: HCC-2998 colon
KM12 colon = tested on: KM12 colon

Row | SMILES | growth (T-47D breast) | growth (BT-549 breast) | growth (MDA-MB-435 melanoma) | growth (SW-620 colon) | growth (MCF7 breast) | growth (HCT-116 colon) | growth (HCC-2998 colon) | growth (KM12 colon)
1 | COc1ccc(/C(=C\c2ccccc2)C(=O)O)cc1OC | 85.7% | 102% | 106% | 97.4% | 93.7% | 102% | 103% | 103%
2 | O=C1Nc2ccccc2/C1=N/c1nc(-c2ccc(Cl)cc2)cs1 | 43.4% | 63.8% | 72.4% | 68.5% | 52.6% | 59.1% | 86.4% | 70.8%
3 | COc1ccc(Cn2nc3c(c2-c2cc(OC)c(OC)c(OC)c2)-c2oncc2CC3)cc1 | 79.3% | 88.9% | 0.861% (active) | 86% | 69.9% | 81.4% | 77.5% | 70.9%
4 | COc1ccc(-c2cnc(N)nc2-c2ccc(OC)cc2O)cc1 | 93.7% | 115% | 101% | 95.7% | 95.4% | 80.4% | 103% | 45.5%
5 | Cc1c2c(cc[n+]1Cc1ccccc1)c1ccc(OCC3CCCCC3)cc1n2CC1CCCCC1 | -74.1% (active) | -91% (active) | -84.9% (active) | -96.6% (active) | -92.3% (active) | -98.3% (active) | -93.2% (active) | -99.9% (active)
6 | COc1ccc(C(=O)c2cc3c(N)c(C(=O)Nc4cccc(Cl)c4)sc3nc2C)cc1 | 43.8% | 78.1% | -35.2% (active) | 35.4% | 26.5% | 14.9% | 18.3% | 22.1%
7 | COc1ccc(-c2cnnc3c(-c4cccc(C(F)(F)F)c4)cnn23)cc1 | 48.9% | -34.9% (active) | 47.2% | 79.3% | 73.9% | 2.24% (active) | 81.5% | 82.6%
8 | CN(C)CCCn1c2c(c3ccc(-c4ccn[nH]4)cc3c1=O)C(=O)c1ccccc1-2 | 43.2% | 56.1% | 78.4% | 37.1% | 9.49% (active) | 28.9% | 53.8% | 18.1%
9 | Clc1nc(Cl)c2ncn(CCOCCn3cnc4c(Cl)nc(Cl)nc43)c2n1 | -53.9% (active) | -94.1% (active) | -90.1% (active) | -86.9% (active) | -48.9% (active) | -79.7% (active) | -87.5% (active) | -85.9% (active)
10 | COc1ccc(C(=O)/C=C/c2cn(Cc3ccc(Cl)cc3)c3ccccc23)cc1 | 48.2% | 86.9% | -20.5% (active) | 28% | 52.6% | -77.5% (active) | 59.7% | 32.2%
11 | C[C@H]1[C@H](C)CC[C@]2(CO)CC[C@]3(C)C(=CC[C@@H]4[C@@]5(C)CCCNC(C)(C)[C@@H]5CC[C@]43C)[C@H]12 | 1.1% (active) | -66% (active) | -73.9% (active) | -69.6% (active) | -29.4% (active) | -94.7% (active) | -38.7% (active) | 0.124% (active)
12 | O=S(=O)(NCCNc1nccc(-c2c(-c3ccc(F)c(O)c3)nc3sccn23)n1)c1ccccc1 | 68.8% | 114% | 34.1% | 70.4% | 76.1% | 34.3% | 95% | 71.2%
13 | CCN(CC)CCCC(C)Nc1c2c(nc3ccc(OC)cc13)CCCC2 (stereo unspecified) | 113% | 101% | 103% | 103% | 91.4% | 73.6% | 103% | 106%
14 | COc1ccc(/C=C2\COc3ccc(-c4ccccc4)cc3C2=O)cc1O | 6.79% (active) | 2.18% (active) | 5.12% (active) | 6.95% (active) | 0.878% (active) | -5.06% (active) | 43.1% | 2.07% (active)
15 | CCCCCCNC(=O)Oc1ccc(/C(=C(/CC)Cc2ccccc2)c2ccc(OCCN(CC)CC)cc2)cc1 | 56.1% | 95.2% | 60.9% | 23.1% | 10.1% | 27.2% | 59.5% | 51.6%
16 | O=C(Nc1nc2ccc(S(=O)(=O)Nc3ccc(C4(C(F)(F)F)CC4)cc3)cc2[nH]1)c1cnccn1 | 31.7% | 44.6% | -29.8% (active) | 18.5% | 18.2% | 26.2% | 63.4% | 9.67% (active)

Row | SMILES | growth (T-47D breast) | growth (BT-549 breast) | growth (MDA-MB-435 melanoma) | growth (SW-620 colon) | growth (MCF7 breast) | growth (HCT-116 colon) | growth (HCC-2998 colon) | growth (KM12 colon)
17 | COc1ccc(C(=O)c2cc3c(N)c(C(=O)Nc4ccc(Br)cc4)sc3nc2C)cc1 | 70.6% | 78.2% | 63.6% | 79.1% | 71% | 58.2% | 94.7% | 72%
18 | O=C(O)c1cn(C2CC2)c2cc(N3CCN(C(=O)C[n+]4cccc5ccccc54)CC3)c(F)cc2c1=O | 74% | 75.8% | 59.5% | -17.2% (active) | 45.2% | 23.7% | 106% | 92.3%
19 | c1ccc(-c2nnc(Nc3ccc4c(c3)OCCO4)o2)c(NCc2ccncc2)c1 | 52.7% | -15.1% (active) | -34.6% (active) | 27.9% | 20% | 4.92% (active) | -22.3% (active) | -38.3% (active)
20 | Cc1nc2sc(C(=O)Nc3cccc(Br)c3)c(N)c2cc1C(=O)c1ccc(C(F)(F)F)cc1 | 95.1% | 95.7% | 87.9% | 72.2% | 70% | 56.1% | 86.9% | 84.8%
21 | C1=C2CNCC3=Cc4ccc5ccccc5c4OC23Oc2c1ccc1ccccc21 | 66.7% | 79.9% | -69.7% (active) | 8.75% (active) | 12% | 11.1% | 56.9% | 15.2%
22 | COc1ccc(C2CC(c3cccc(Nc4ccncc4)c3)=NN2c2ccc(Cl)cc2)cc1 (stereo unspecified) | 65.7% | 105% | -85.4% (active) | -89.4% (active) | -16.8% (active) | 108% | -13.5% (active) | -72.1% (active)
23 | COc1ccc(-c2nc3sccn3c2/C=C/C(=O)c2cc(OC)c(OC)c(OC)c2)cc1 | 30.5% | 46.9% | 29.8% | 72.5% | 17.2% | 42% | 71.2% | 35.8%
24 | CC(C)(C)OC(=O)N1C/C(=C\c2ccoc2)C(=O)/C(=C/c2ccoc2)C1 | 82.4% | 102% | 98.2% | 56.8% | 20.5% | 21.7% | 98.9% | 88.8%
25 | COC(=O)C1NC(=S)N(c2ccc(Cl)cc2)C1/C=C/c1ccccc1 (stereo unspecified) | 88.2% | 93.8% | 85.5% | 108% | 101% | 95.6% | 93.2% | 96%
26 | CN1C(=O)N(C)[C@H]2NC(NN)=N[C@H]21 | 91.7% | 101% | 101% | 103% | 97.8% | 96.9% | 102% | 105%
27 | CN1C2CCC1CN(c1cnc(C(=O)Nc3cc(F)cc4cccnc34)cn1)C2 | 36% | 70.7% | 55.9% | 36.2% | 5.77% (active) | 18.8% | 83.1% | 76.9%
28 | COc1ccc(-c2nc(N/N=C/c3cccc(O)c3)nc(N3CCOCC3)c2C#N)cc1 | 72% | 84.6% | 97.7% | 58.9% | 61.7% | 59.1% | 108% | 72.2%
29 | COc1ccc(-c2nc(SC(C)C)nc(NNC(N)=O)c2C#N)cc1 | 84.8% | 102% | 3.51% (active) | 50.7% | 84.3% | 102% | 88.9% | 58.6%
30 | O=C(Nc1ccc2cc3ccc(NC(=O)N4CCCCCC4)cc3nc2c1)N1CCCCCC1 | -30% (active) | -66.6% (active) | -82.4% (active) | -56.3% (active) | -45.9% (active) | -53.1% (active) | -63.7% (active) | -65.9% (active)
31 | c1ccc(CCSc2ncnc3nc[nH]c23)cc1 | 74.2% | 117% | 79.5% | 94.1% | 88.3% | 88.1% | 97.1% | 93.6%
32 | Cc1c2c(cc[n+]1Cc1ccc(F)cc1)c1ccc(OCc3cccc(F)c3)cc1n2Cc1cccc(F)c1 | -75.8% (active) | -88.3% (active) | -91.8% (active) | -87.6% (active) | -76.7% (active) | -92.1% (active) | -92.5% (active) | -98.8% (active)
